# S1P4 antagonist = S1P4 receptor antagonists, primary screen, cell-based | Sphingosine 1-phosphate receptor 4 (Homo sapiens), O95977 | 220,000 tested, 0.26% active | S1P4-expressing cells, antagonist mode, reporter read-out | AID 1510, 2009 | inhibition, % at 4.98 µM; in the data active = inhibition above about 29%
# Target sequence (O95977 whole entry, looked up): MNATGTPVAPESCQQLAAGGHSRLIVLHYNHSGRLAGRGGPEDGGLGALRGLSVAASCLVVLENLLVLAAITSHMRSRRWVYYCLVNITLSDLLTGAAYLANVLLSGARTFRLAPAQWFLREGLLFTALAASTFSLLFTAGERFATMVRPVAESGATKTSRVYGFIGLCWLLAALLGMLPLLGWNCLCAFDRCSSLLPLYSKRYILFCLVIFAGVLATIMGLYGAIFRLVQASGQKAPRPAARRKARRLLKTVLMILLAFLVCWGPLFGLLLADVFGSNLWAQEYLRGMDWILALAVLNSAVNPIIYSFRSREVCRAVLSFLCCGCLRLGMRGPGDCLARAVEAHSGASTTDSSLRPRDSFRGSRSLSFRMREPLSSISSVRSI
# Hsp70 act = Hsp70 transcriptional activators, primary screen, cell-based, HeLa, Hsp70 promoter luciferase, luminescence, 10 µM; HeLa Hsp70 promoter luciferase reporter; scaled: vehicle 0, proteasome-inhibitor control 100%; activation, % at 10 µM; 200,000 tested, 0.04% active;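 active = activation above the mean across all tested compounds plus 3 SD, cutoff set per campaign, cut at about 5.5% in these data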
# CHOP inhibitor = inhibitors of CHOP promoter induction, primary screen, cell-based, unfolded protein response, luciferase reporter; AID 2732, 2010; CHO-K1 CHOP-promoter luciferase, tunicamycin-induced, 15-18 h; 220,000 tested, 3.8% active; inhibition, % at 10 µM;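 active = compounds that reduced the stress-induced luciferase reporter signal by more than about 70% of percent inhibition, limit read from the data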
# S1P4 agonist = S1P4 receptor agonists, primary screen, cell-based. activation, % at 4.98 µM. S1P4-expressing cell line, agonist reporter assay. 220,000 tested, 0.35% active; in the data active = activation above about 11%
# CHOP confirm = retest of CHOP induction inhibitors, confirmation, cell-based; shares compounds with CHOP inhibitor; CHO-CHOP promoter luciferase reporter, tunicamycin-induced, luminescence; inhibition, % at 10 µM; 2,100 tested, 45% active; AID 504437, 2011;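 active = mean of three repeat readings of reporter signal inhibition above a set limit, cut at about 70% in these data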
# A number is an active result; 0 = inactive; - = not tested or not shown. Only some compounds are listed: those with a hit (about 4.2% of all), similar ones and a draw of the others.
SMILES,S1P4 antagonist,Hsp70 act,CHOP inhibitor,S1P4 agonist,CHOP confirm
CCOC(=O)c1[nH]c2ccc(OC)cc2c1NC(=S)N1CCN(c2ccccc2)CC1,0,0,0,0,-
CCOC(=O)C1=C(Cc2ccc(C)cc2)C(=O)c2ccccc2C1=O,0,0,103.9,0,0
Nc1nc(-c2cccnc2)nn1C(=O)CCc1ccccc1,0,0,-,0,-
Cc1ccc(NC(=O)Cn2nnc(C(=O)Nc3ccc(C)c(C)c3)c2N)cc1,0,0,96.9,0,0
O=C(Nc1ccc(Cl)cc1)Nc1nc(-c2ccccc2O)cs1,0,-,104,0,0
CCc1nc(SCC(=O)NCc2ccccc2)c2c(=O)n(C)c(=O)n(C)c2n1,0,0,0,0,-
Clc1ccc(CSc2nnc(-c3c[nH]c4ccccc34)o2)cc1,0,0,0,0,-
COc1ccccc1/C=C/C=N/n1c(-c2ccccc2)n[nH]c1=S,0,-,0,0,-
Cc1cccc(-c2onc3ccc(C4(C)OCCO4)cc23)c1,0,0,106,0,0
CC(C)(C)c1cc(-c2csc(Nc3ccccc3)[n+]2Cc2ccc(C(=O)O)cc2)cc(C(C)(C)C)c1O,0,-,106.4,0,120.7
O=C(NCc1ccc(F)cc1F)c1cc(COc2c(F)cccc2F)on1,0,0,0,0,-
C=CCOC(=O)C1=C(C)NC(SCC(=O)Nc2ccccc2)=C(C#N)C1c1ccco1 (stereo unspecified),0,0,104,0,116
COc1ccc(C2(O)CC3CCC(C2)N3c2nc(C)cc(C)c2C#N)cc1 (stereo unspecified),0,0,101,0,0
CCCc1cc(=O)[nH]c(SCCOc2ccc(Cl)cc2)n1,0,0,101.1,0,0
CC(=O)Nc1c(Br)cc(N2C(=O)CCC2=O)cc1Br,0,0,0,0,-
C=CCn1c(SCC(=O)c2[nH]c(C)c(C(=O)OC)c2C)nc2scc(-c3ccc(OC)c(OC)c3)c2c1=O,0,0,102,0,120
FC(F)(F)c1nnc(-c2ccccc2)nc1Sc1ccccc1,0,0,108.8,0,0
COc1ccc(C(CCN(Cc2ccc(OC)c(OC)c2)C(C)=O)c2ccccc2)cc1 (stereo unspecified),0,0,0,0,-
CCOC(=O)C(NC(=O)Nc1cccc(C)n1)(OCC(F)(F)F)C(F)(F)F (stereo unspecified),0,0,106.0,0,94.8
C/C(=N\NC(=O)COc1ccccc1-c1ccccc1)c1ccc(O)cc1O,0,-,103.6,0,0
O=C(N/N=C/c1ccccn1)c1cc(-c2ccc3ccccc3c2)n[nH]1,0,0,103.0,0,114.5
CCCNC(=O)c1ccc2snnc2c1,0,0,0,0,-
CC(C)(C)n1ncc2c(=O)n(CC(=O)NCc3ccccc3Cl)cnc21,0,0,0,0,-
COc1ccccc1Nc1nc(NCC(C)C)nc(N)c1[N+](=O)[O-],0,-,101,0,0
CC(=O)OCCCNc1cc(Sc2nc3ccccc3s2)c2nonc2c1[N+](=O)[O-],0,0,109.0,0,0
SMILES,S1P4 antagonist,Hsp70 act,CHOP inhibitor,S1P4 agonist,CHOP confirm
c1ccc2oc(Cc3ccc(Cc4nc5ccccc5o4)cc3)nc2c1,0,0,0,0,-
Cc1c(NC(=O)CSc2nc3ccccc3s2)c(=O)n(-c2ccccc2)n1C,0,0,0,0,-
CN(C)/C=N/c1nc2nccc(-c3ccc(Cl)cc3)n2n1,0,0,0,0,-
COc1ccc(Cl)cc1CN1CCN(c2nc(C)cc(C)c2C#N)CC1,0,0,0,0,-
COc1ccc(NC(=O)C(CCSC)N2C(=O)c3ccccc3C2=O)cc1 (stereo unspecified),0,0,0,0,-
Cc1ccc(Cl)cc1NC1=C/C(=N\S(=O)(=O)c2cccs2)c2ccccc2C1=O,0,0,109,0,116
CN=Cc1nc(-c2ccccc2)oc1O,0,0,0,0,-
CCOc1ccc(C(=O)Nc2ccc(NC(=O)c3ccco3)c(Cl)c2)cc1Cl,0,0,101,0,0
CN(C)CCNc1nc2sc3c(c2c(=O)n1CCc1ccccc1)CCCCC3,0,-,0,0,-
CCc1ccc(C2=C/C(=C/c3cccnc3)C(=O)O2)cc1,0,0,103.2,0,0
CCn1c2ccccc2c2cc(NC(=O)CSc3nnc(-c4ccc(OC)cc4)n3N)ccc21,0,0,102,0,0

# Bioassay records from PubChem BioAssay.
